# Test results: PubChem BioAssay (NCATS)
# Where “and” joins values, the source holds several entries; their conditions need not be identical. Equal entries are not always repeated. Inconclusive results are not listed. Where a call stands in place of a potency, no number is given. Calls of active or inactive are those of the source. Unless noted, calls follow the shape of the dose curve; as a rule, active = well fitted curve in the direction sought with a large enough effect; inconclusive = small, poorly fitted or top-dose-only effect, or another doubt; inactive = no such curve, though single readings can be large; an effect the other way counts as inactive or inconclusive.
# Assays:
# [1] = molecular target: Alpha-galactosidase A (Homo sapiens) (UniProt P06280); assay: Counterscreen for Glucocerebrosidase Inhibitors: qHTS Assay for Human alpha-Galactosidase at pH 4.5 (AID 992)
# Method in brief: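 Citrate buffer pH 4.5, Tween-20 0.005%. Enzyme 2 nM, substrate 80 uM, 20 min RT. Stop pH 10. Fluorescence Ex 365/Em 440. AC50 by Hill fit.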
# [2] = molecular target: alpha-glucosidase (Oryza sativa, rice) (UniProt Q653V4); assay: Counterscreen for Glucocerebrosidase Inhibitors: qHTS Assay for Rice alpha-Glucosidase at pH 5.0 (AID 997)
# Method in brief: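 Endpoint fluorogenic assay at pH 5.0: compounds (0.7 nM to 77 uM) titrated against 4 nM rice enzyme and 400 uM 4-MU-alpha-glucoside for 20 min at room temperature; NaOH/glycine stop, read ex 365/em 440 nm, Hill-fitted AC50.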
# [3] = qHTS Assay for Lipid Storage Modulators (AID 1519; calls by dose curve); conditions: Drosophila S3 cells, BODIPY lipid droplet/cell ratio, laser cytometry, cells loaded with oleic acid
# Method in brief: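 Cells seeded at 5,000 per well were treated with compounds over a concentration series and loaded with oleic acid (400 uM, as added). Lipid droplet fluorescence (488 nm excitation, 500-530 nm channel) was read by laser-scanning cytometry and normalized to 20 uM Triacsin C.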
# [4] = molecular target: DNA repair nuclease/redox regulator APEX1 (Homo sapiens) (UniProt P27695); assay: qHTS Validation Assay for Inhibitors of the Human Apurinic/apyrimidinic Endonuclease 1 (APE1) (AID 1705;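 also: TAMRA fluorescence gain over two minutes as APE1 cuts a quenched THF abasic duplex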)
# Method in brief: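 Substrate: 50 nM final fluorophore/quencher THF-abasic duplex. Enzyme preincubated with compounds 15 min, RT. Progress derived from fluorescence difference, third minus first kinetic read.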
# [5] = Counterscreen for APE1 Inhibitors: Fluorescent Dye Displacement Validation Assay (AID 1707)
# Method in brief: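 Signal: ThO fluorescence (ex 480 nm/em 540 nm) on binding 50 nM dsDNA; displacement by test compound reduces it. Conditions: 250 nM dye, 50 mM Tris-HCl pH7.5, 2 mM MgCl2, 50mM NaCl, 0.01% Tween-20.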
# [6] = Cell Viability - LYMP2-026 (AID 989);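 also: cells exposed to compound for 24 h at 37 °C; nearly all actives have a fitted effect of over 50% in size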; also: potency is read from the fitted curve at half-maximal effect
# Method in brief: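 Cells are seeded at 2500 per well and held 5 hr at 37 C. Compounds are added in concentration series for 24 hr, then CellTiter-Glo reagent is applied and luminescence read.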
# [7] = Cell Viability - LYMP1-002 - Assay at 24 hr (AID 993); also: potency is read from the fitted curve at half-maximal effect
# Method in brief: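 Acute toxicity is measured as concentration-dependent loss of cellular ATP in a human lymphoblastoid line (Coriell LYMP1-002) after 24 h treatment in complete medium. ATP is quantified by luciferase luminescence and AC50 derived by Hill modelling.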
# [8] = Cell Viability - LYMP1-002 - Assay at 40 hr (AID 994); also: nearly all actives have a fitted effect of over 60% in size; also: potency is read from the fitted curve at half-maximal effect
# Method in brief: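 Cells are plated at 2500 per well and rested 5 hr at 37 C. Compounds are added and incubated 40 hr at 37 C. CellTiter-Glo reagent is added for 30 min at room temperature before luminescence is read.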
# [9] = molecular target: Endonuclease 4 (Escherichia coli (strain K12)) (UniProt P0A6C1); assay: Counterscreen for APE1 Inhibitors: qHTS Validation Assay for Inhibitors of Endonuclease IV (AID 1708)
# Method in brief: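 Enzyme (2 nM) + compound, 15 min RT; add 50 nM TAMRA/BHQ-2 THF-site dsDNA; kinetic read ex525/em598, 3 reads/60 s; activity = read 3 − read 1. Buffer Tris pH 7.5, 50 mM NaCl, 2 mM MgCl2, DTT, Tween-20.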
# [10] = measured here: cell count channel max response
# [11] = measured here: lipid channel max response
# Chain of Alpha-galactosidase A (Homo sapiens) (P06280 whole entry, looked up): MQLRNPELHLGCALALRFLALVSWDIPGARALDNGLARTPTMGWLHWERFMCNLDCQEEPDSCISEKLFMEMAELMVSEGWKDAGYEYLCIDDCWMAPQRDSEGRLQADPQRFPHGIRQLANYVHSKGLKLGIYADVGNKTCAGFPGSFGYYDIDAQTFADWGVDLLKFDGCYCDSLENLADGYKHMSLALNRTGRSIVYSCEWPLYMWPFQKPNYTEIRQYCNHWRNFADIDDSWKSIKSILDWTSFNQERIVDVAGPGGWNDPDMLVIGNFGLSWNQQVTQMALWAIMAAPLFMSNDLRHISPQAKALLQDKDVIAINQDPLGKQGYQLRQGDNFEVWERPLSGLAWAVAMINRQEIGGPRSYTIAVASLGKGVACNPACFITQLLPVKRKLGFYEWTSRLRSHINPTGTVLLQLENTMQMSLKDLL
# Chain of DNA repair nuclease/redox regulator APEX1 (Homo sapiens) (P27695 whole entry, looked up): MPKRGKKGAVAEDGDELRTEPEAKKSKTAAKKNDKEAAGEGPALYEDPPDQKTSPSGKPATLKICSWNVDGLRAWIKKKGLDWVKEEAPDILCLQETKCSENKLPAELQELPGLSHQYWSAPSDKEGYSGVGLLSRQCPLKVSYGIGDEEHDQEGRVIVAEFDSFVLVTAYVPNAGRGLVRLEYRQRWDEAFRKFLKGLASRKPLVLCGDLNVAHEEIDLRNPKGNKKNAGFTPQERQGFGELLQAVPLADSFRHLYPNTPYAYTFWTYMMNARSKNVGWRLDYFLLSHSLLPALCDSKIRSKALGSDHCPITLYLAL
compound,measurement,setting,value
CC(C)(C)c1ccc(C(O)CCCN2CCC(C(O)(c3ccccc3)c3ccccc3)CC2)cc1 (centres undefined),outcome,[1],inactive
same,outcome,[2],inactive
same,"activity change, negative = inhibition",[3]; at 57.5 µM (top of the series),-1.34% (inactive)
same,max response,[3]; [10],-10.3%
same,max response,[3]; [11],-13.9%
same,outcome,[4],inactive
same,outcome,[5],inactive
O=c1cc(-c2ccc(O)cc2)oc2cc(O)cc(O)c12,outcome,[1],inactive
same,outcome,[2],inactive
same,"activity change, negative = inhibition",[3]; at 57.5 µM (top of the series),5.85% (inactive) and 0.858% (inactive) and 6.23% (inactive)
same,max response,[3]; [10],-3.26% and -4.54% and 14.7%
same,max response,[3]; [11],4.46% and -2.56% and 22.7%
CN(C)CCC(c1ccccc1)c1ccccn1 (centres undefined),Potency,[6],inactive
same,Potency,[7],inactive
same,Potency,[8],inactive
same,"activity change, negative = inhibition",[3]; at 57.5 µM (top of the series),5.69% (inactive)
same,max response,[3]; [10],23.2%
same,max response,[3]; [11],33.1%
same,outcome,[4],inactive
same,outcome,[5],inactive
same,outcome,[9],inactive
C[N+](C)(C)CC(=O)O,outcome,[1],inactive
same,outcome,[2],inactive
CC(=O)N[C@@H](CS)C(=O)O,outcome,[1],inactive
same,outcome,[2],inactive
same,outcome,[4],inactive
same,outcome,[5],inactive
same,outcome,[9],inactive
CCN(CC)C(=O)c1ccc(O)c(OC)c1,outcome,[1],inactive
same,outcome,[2],inactive
same,"activity change, negative = inhibition",[3]; at 25.7 µM (top of the series),0.695% (inactive)
same,max response,[3]; [10],14.3%
same,max response,[3]; [11],14.5%
same,outcome,[4],inactive
same,outcome,[5],inactive
same,outcome,[9],inactive
CC1(C)CCC2=C(O1)c1ccccc1C(=O)C2=O,outcome,[1],inactive
same,outcome,[2],inactive
same,outcome,[4],inactive
same,outcome,[5],inactive
same,outcome,[9],inactive
CC(C)NCC(O)COc1cccc2[nH]ccc12 (centres undefined),outcome,[1],inactive
same,outcome,[2],inactive
same,"activity change, negative = inhibition",[3]; at 57.5 µM (top of the series),10.5% (inactive)
same,max response,[3]; [10],-0.51%
same,max response,[3]; [11],13.4%
same,outcome,[4],inactive
same,outcome,[5],inactive
NCCS,outcome,[1],inactive
same,outcome,[2],inactive
same,"activity change, negative = inhibition",[3]; at 57.5 µM (top of the series),0.57% (inactive)
same,max response,[3]; [10],-11.3%
same,max response,[3]; [11],-9.57%
same,outcome,[4],inactive
same,outcome,[5],inactive
same,outcome,[9],inactive
C[N+](C)(C)CCCCCC[N+](C)(C)C,outcome,[1],inactive
same,outcome,[2],inactive
same,"activity change, negative = inhibition",[3]; at 25.7 µM (top of the series),-1.97% (inactive)
same,"activity change, negative = inhibition",[3]; at 57.5 µM (top of the series),11.8% (inactive) and 0.867% (inactive) and 2.49% (inactive)
same,outcome,[4],inactive
same,outcome,[5],inactive
same,outcome,[9],inactive
CC/C(=C(\c1ccccc1)c1ccc(OCCN(C)C)cc1)c1ccccc1,Potency,[6],50.1 µM (active)
same,outcome,[1],inactive
same,Potency,[7],50.1 µM (active)
same,Potency,[8],50.1 µM (active)
same,outcome,[2],inactive
same,"activity change, negative = inhibition",[3]; at 57.5 µM (top of the series),6.58% (inactive)
same,max response,[3]; [10],6.28%
same,max response,[3]; [11],15.3%
same,outcome,[4],inactive
same,outcome,[5],inactive
O=C(O)CCc1nc(-c2ccccc2)c(-c2ccccc2)o1,outcome,[1],inactive
same,outcome,[2],inactive
same,"activity change, negative = inhibition",[3]; at 25.7 µM (top of the series),0.686% (inactive)
same,max response,[3]; [10],0.745%
same,max response,[3]; [11],2.18%
same,outcome,[4],inactive
same,outcome,[5],inactive
same,outcome,[9],inactive
O=C(O)c1cc(O)c2c(c1)C(=O)c1cccc(O)c1C2=O,Potency,[6],inactive
same,Potency,[7],inactive
same,Potency,[8],inactive
same,"activity change, negative = inhibition",[3]; at 57.5 µM (top of the series),8.11% (inactive)
same,max response,[3]; [10],13.4%
same,max response,[3]; [11],21.8%
CC(C)OC(=O)C(C)(C)Oc1ccc(C(=O)c2ccc(Cl)cc2)cc1,outcome,[1],inactive
same,outcome,[2],inactive
same,"activity change, negative = inhibition",[3]; at 25.7 µM (top of the series),-4.12% (inactive)
same,max response,[3]; [10],-11.4%
same,max response,[3]; [11],-14.8%
same,outcome,[4],inactive
COc1ccc(Cc2nccc3cc(OC)c(OC)cc23)cc1OC,outcome,[1],inactive
same,outcome,[2],inactive
O=C1NC(=O)C(c2ccccc2)(c2ccccc2)N1,Potency,[6],inactive
same,outcome,[1],inactive
same,Potency,[7],inactive
same,Potency,[8],inactive
same,outcome,[2],inactive
same,"activity change, negative = inhibition",[3]; at 57.5 µM (top of the series),7.13% (inactive) and 0.319% (inactive)
same,max response,[3]; [10],12.1% and -15.7%
same,max response,[3]; [11],24.5% and -14.7%
same,outcome,[4],inactive
same,outcome,[5],inactive
COc1cccc(-c2cc(=O)c3ccccc3o2)c1N,outcome,[1],inactive
same,outcome,[2],inactive
same,"activity change, negative = inhibition",[3]; at 57.5 µM (top of the series),1.98% (inactive)
same,max response,[3]; [10],13.8%
same,max response,[3]; [11],15.5%
same,outcome,[4],inactive
same,outcome,[5],inactive
same,outcome,[9],inactive
COC(=O)[C@@H]1[C@H]2C[C@H]3c4[nH]c5ccccc5c4CCN3C[C@@H]2CC[C@@H]1O,outcome,[4],inactive
same,outcome,[5],inactive
same,outcome,[9],inactive
CC(=O)O[C@]1(C(C)=O)CC[C@H]2[C@@H]3C=C(Cl)C4=CC(=O)[C@@H]5C[C@@H]5[C@]4(C)[C@H]3CC[C@@]21C,Potency,[6],inactive
same,Potency,[7],inactive
same,Potency,[8],inactive
CCN(CC)CCNC(=O)c1ccc(N)cc1,outcome,[1],inactive
same,outcome,[2],inactive
same,outcome,[4],inactive
same,outcome,[5],inactive
same,outcome,[9],inactive
COCCCCC(=NOCCN)c1ccc(C(F)(F)F)cc1,outcome,[1],inactive
same,outcome,[2],inactive
same,"activity change, negative = inhibition",[3]; at 25.7 µM (top of the series),0.501% (inactive)
same,max response,[3]; [10],5.99%
same,max response,[3]; [11],5.1%
O=c1[nH]cnc2c1ncn2[C@H]1CC[C@@H](CO)O1,Potency,[6],inactive
same,Potency,[7],inactive
same,Potency,[8],inactive
O=C(O)Cc1cccc2ccccc12,Potency,[6],inactive
same,Potency,[7],inactive
same,Potency,[8],inactive
CCCCC1C(=O)N(c2ccccc2)N(c2ccccc2)C1=O,Potency,[6],inactive
same,outcome,[1],inactive
same,Potency,[7],inactive
same,Potency,[8],inactive
same,outcome,[2],inactive
same,outcome,[4],inactive
same,outcome,[5],inactive
same,outcome,[9],inactive
CC1=C(/C=C/C(C)=C/C=C/C(C)=C/C(=O)Nc2ccc(O)cc2)C(C)(C)CCC1,Potency,[6],39.8 µM (active)
same,outcome,[1],inactive
same,Potency,[7],50.1 µM (active)
same,Potency,[8],50.1 µM (active)
same,outcome,[2],inactive
same,outcome,[4],inactive
same,outcome,[5],inactive
same,outcome,[9],inactive
CCn1cc(C(=O)O)c(=O)c2ccc(C)nc21,Potency,[6],inactive
same,Potency,[7],inactive
same,Potency,[8],inactive
